p47phox inh: p47phox/p22phox peptide binding inhibitors, primary screen, biochemical, uHTS, NADPH oxidase regulatory subunit | Neutrophil cytosol factor 1 (Homo sapiens), P14598 | fluorescence polarization, 2 h | inhibition, % at 24.7 µM | 0.53% of 220,000 active;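 note: 0% = p47phox with labelled peptide and 100% = labelled peptide alone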
Mcl1-Noxa inh: Mcl-1/Noxa binding inhibitors, primary screen, biochemical, TR-FRET, 1536-well; Induced myeloid leukemia cell differentiation protein Mcl-1 (Homo sapiens), Q07820; inhibition, % at 21.7 µM; TR-FRET Mcl-1/Noxa peptide binding, 2 h; 1.5% of 220,000 active;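 active = compounds that cut the protein-peptide binding signal by more than 50% relative to plate controls in a single-dose test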;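 note: His-tagged Mcl-1 with rhodamine Noxa BH3 peptide and terbium anti-His antibody; 0% = Mcl-1 plus Noxa peptide wells and 100% = peptide-only wells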
14-3-3 Bad PPI: inhibitors of 14-3-3 zeta/Bad binding, primary screen, biochemical, TR-FRET, bovine 14-3-3 zeta; AID 781, 2007; 0.71% of 220,000 active; 14-3-3 protein zeta/delta (Bos taurus), P63103; TR-FRET 14-3-3zeta/Dy647-pBad peptide displacement, 1 h; inhibition, % at 21.7 µM;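 active = inhibition above about 70%, limit read from the data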;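 note: 0% = full 14-3-3 plus peptide FRET controls and 100% = background without 14-3-3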
eIF4E-4G inh: eIF4E–eIF4G protein interaction inhibitors, primary screen, biochemical, uHTS, TR-FRET, eIF4GI fragment | Eukaryotic translation initiation factor 4E (Mus musculus) + Eukaryotic translation … | TR-FRET eIF4E-eIF4GI(517-606) binding, 2 h | inhibition, % at 21.7 µM | 0.37% of 220,000 active | AID 782, 2007;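 note: 0% = full FRET control wells and 100% = background wells lacking eIF4GI fragment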
Bim-Mcl-1: inhibitors of Bim peptide binding to Mcl-1, primary screen, biochemical, bead-based flow cytometry, multiplex | Bim peptide-Mcl-1 binding | inhibition, % at 10 µM | 0.1% of 190,000 active | AID 1009, 2008; in the data active = inhibition above about 40%;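 note: 0% = no compound tracer wells and 100% = peptide blocker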
Mcl1-Bid inh: Mcl-1/Bid binding inhibitors, primary screen, biochemical, TR-FRET, 1536-well; Induced myeloid leukemia cell differentiation protein Mcl-1 (Homo sapiens), Q07820; TR-FRET Mcl-1/Bid-Dy647 peptide binding; inhibition, % at 21.7 µM; 0.97% of 220,000 active;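 active = compounds that cut the binding signal by more than half at the single screening dose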;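 note: His-tagged Mcl-1 with europium anti-His antibody binding Bid BH3 peptide; 0% = Mcl-1 plus peptide wells and 100% = peptide-only wells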
* = called active by the depositor; / = not tested or not shown; [ ] = another dose, or the depositor's remark. Rows were chosen to be rich in hits. Some 3.3% of all compounds tested hit in one or more screens of this group.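 Rule for the calls, unless noted: active = inhibition above about 30% (limit read from the data); inactive = the rest.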

SMILES	p47phox inh	Mcl1-Noxa inh	14-3-3 Bad PPI	eIF4E-4G inh	Bim-Mcl-1	Mcl1-Bid inh
O=C(CSc1nc2ccccc2c2nc3ccccc3n12)NCc1ccco1	-3.1	-69.3	46.4	-38.5	0.0	85.5*
Cn1c(C(=O)NCc2ccccc2)cc2oc3ccccc3c21	31.3*	-8.3	-8.3	-2.4	4.0	-22.4
COC(=O)c1cc(NC(=S)NCc2ccc(Cl)cc2)cc(C(=O)OC)c1	-10.3	15.4	-2.5	1.4	-4.0	96.6*
O=C(NCc1ccco1)c1cc2ccc(O)cc2oc1=O	-35.4	56.0*	/	/	0.0	-74.9
Cc1cc(C)cc(-n2cccc2/C=C2/C(=N)N3C(=NC2=O)SN=C3S(C)(=O)=O)c1	-115.4	34.4	-1.8	12.6	3.0	-12.0
Cc1ccc(-n2cccc2/C=C2\C(=N)N3N=C(c4ccco4)SC3=NC2=O)cc1	-80.8	94.1*	74.2*	55.5*	-3.0	79.4*
COc1ccccc1NC1=NCC(=O)N1Cc1ccccc1	-3.4	29.4	28.4	5.8	0.0	-3.9
CCN(Cc1cnn(C)c1)Cc1nc(C(c2ccccc2)c2ccccc2)no1	2.0	5.4	-4.3	2.3	0.0	3.9
Cc1cc(N2CCN(c3ccccn3)CC2)n2cc(-c3ccccc3)nc2n1	-1.9	5.2	-13.0	-11.2	0.0	-12.8
COc1ccccc1N1CCN(C(=O)c2ccc3nc(-c4ccco4)c(-c4ccco4)nc3c2)CC1	-7.7	63.1*	-8.7	7.4	-5.0	-44.8
CN(C)S(=O)(=O)c1cccc(C(=O)OCC(=O)c2ccc3c(c2)NC(=O)CO3)c1	2.9	7.2	4.6	1.8	89.0*	-12.4
COCCCN=Cc1c(-c2ccccc2)[nH]n(-c2nc3ccccc3s2)c1=O	-85.8	13.6	-0.7	2.2	/	8.2
O=C(c1ccco1)[C@@H]1[C@@H]2C(=O)N(c3ccc(F)cc3)C(=O)[C@@H]2[C@H]2C=Cc3ccccc3N21	17.3	73.0*	88.8*[fluorescence artefact?]	2.3	5.0	24.2
CCCC(=O)Nc1ccc2c(c1)nc(CCN1CCCCC1)n2C	-2.1	4.1	-3.3	-1.1	/	-7.9
CCOC(=O)C1CCN(Cc2cc(C(C)(C)C)c(O)c(C(C)(C)C)c2)CC1	-6.0	-27.7	-5.0	-1.2	-2.0	-26.0
Cc1ccc(C(C(=O)NC2CCCCC2)N2CCN(C(=O)c3ccco3)CC2)cc1 (centres undefined)	-2.8	6.5	-5.8	-8.5	-2.0	6.1
O=C(c1ccc2c(=O)n3c(nc2c1)CCCCC3)N1CCc2ccccc21	-8.0	4.4	-1.0	-6.0	/	-22.6
CCOC(=O)N1CCC(N2Cc3cccc(C(=O)Nc4cccc(F)c4)c3C2=O)CC1	-12.2	15.1	-10.4	-5.0	2.0	-30.1
COc1cc(/C=N/N2C(=O)CSC2=S)cc(Br)c1O	-165.7	58.1*	8.3	-3.7	-3.0	-13.0
Cc1ccc2[nH]c3c(c2c1)CCNC3=O	-1.6	6.5	-1.9	1.0	-13.0	-53.4
CCOC(=O)CSc1nnc2n1C(C)(C)Cc1ccccc1-2	-1.8	92.4*	12.2	-4.2	-3.0	-10.8
NC(=O)c1ccc(N2CCN(c3ccc(O)cc3)CC2)c([N+](=O)[O-])c1	2.5	64.1*	-10.5	4.8	4.0	-38.1
O=C(CCc1ccccc1)NNC(=O)Cc1ccccc1	3.0	-10.2	-9.4	2.8	-2.0	-22.4
CC(C)(C)c1ccc(NC(=S)NCCc2ccccn2)cc1	-11.1	23.0	25.4	0.8	/	50.6*
CC(C)OC(=O)CSc1nnc2n1C(C)(C)Cc1ccccc1-2	3.9	-6.5	/	/	-2.0	-49.7
SMILES	p47phox inh	Mcl1-Noxa inh	14-3-3 Bad PPI	eIF4E-4G inh	Bim-Mcl-1	Mcl1-Bid inh
C#CCOCCOCCOCCNc1nc(N2CCN(C(=O)[C@H](CCCCN)n3cc([C@@H](N)CO)nn3)CC2)nc(N2CCN(C(=O)[C@H](Cc3cc4ccccc4[nH]3)n3cc([C@@H](N)CC(C)C)nn3)CC2)n1	/	35.5	32.6	-4.6	1.0	53.5*
Cc1ccc(Cl)cc1Nc1nc(-c2sc(NC(=O)c3ccccc3)nc2C)cs1	-30.0	106.0*	82.7*[fluorescence artefact?]	14.9	-2.0	100.3*
CCc1n[nH]c(=S)n1/N=C/c1cc(Br)c(OC)cc1OC	-8.8	21.2	1.0	-8.8	-5.0	-42.4
O=C(CNCc1cccs1)Nc1ccc(N2CCCCCC2)cc1	2.3	32.6	67.0	8.3	0.0	6.4
O=C(CN1CCOCC1)NCc1ccccc1	42.6*	-1.4	-0.6	3.7	-1.0	-23.6
COc1ccc2c(c1)OC1=C(C(=O)CCC1)C2C1=C(O)CCCC1=O (centres undefined)	-0.8	6.4	72.8*	-1.2	-2.0	-30.7
COc1ccc(N2CCC(CNC(=O)Nc3ccc(Cl)cc3)C2)cc1 (centres undefined)	-4.7	76.3*	-2.7	18.0	2.0	-55.4
C/C(=N\Nc1nc2c(s1)CCCC2)c1ccccc1	-16.2	27.9	80.2*[fluorescence artefact?]	8.7	0.0	20.2
CCc1ccc(NC(=O)N(CCN2CCOCC2)Cc2ccc3c(c2)CCCN3CC)cc1	43.0*	73.9*	-9.7	1.8	-7.0	-69.2
COc1ccc(NC(=O)c2c3c(nc4ccccc24)CCC3)cc1S(=O)(=O)N1CCOCC1	5.5	67.0*	-3.1	18.9	-1.0	-99.2
Cc1ccc(C(=O)NCC(=O)NCCc2ccc(S(N)(=O)=O)cc2)s1	6.2	4.0	-2.0	0.0	/	-7.3
CCC(=O)Nc1ccccc1C(=O)OCC(=O)c1cccc2ccccc12	-4.6	-2.9	85.3*[fluorescence artefact?]	0.0	-1.0	3.6
COC(=O)C(=CC(=CN(C)C)C=C(C(=O)OC)C(=O)OC)C(=O)OC	-7.8	5.6	1.7	1.2	/	-118.8
CCn1c(=O)c2cc(C(=O)Nc3ccc(OC)cc3OC)sc2c2ccccc21	6.3	-123.4	44.7	-3.6	/	-37.3
O=C(Cc1ccc(Cl)cc1)N1CCN(C(=O)c2ccco2)CC1	-5.3	8.2	1.5	-1.5	-2.0	-9.0
C/C=C\C=C/C(=O)Nc1cccc(C2=NOC3(C2)C[C@H](C(N)=O)N(C(=O)Cc2ccc([N+](=O)[O-])cc2)C3)c1 (some centres undefined)	-17.4	65.0*	2.9	-4.8	/	6.2
Cc1ccc(CNC(=O)c2ccc3c(=O)[nH]c4c(C(=O)NCC5CCCO5)sc(=S)n4c3c2)cc1 (centres undefined)	-36.0	73.7*	-0.3	0.5	0.0	17.1

High-throughput results (PubChem BioAssay)
